Many of the other results were omitted from the sample, so hits are more common in it than they were.
Pf Dd2 inh = Plasmodium falciparum Dd2 growth inhibition; Potency, µM (highest dose often 28.9 µM), most hits filed as inhibitors; P. falciparum Dd2 growth, SYBR Green, 72 h; actives 4.3% (n = 120,000); active = well fitted inhibition curve with a large enough effect; also: nearly all actives have a fitted effect of over 65% in size
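Readout: SYBR Green fluorescence, 485 nm excitation, 535 nm emission, after ~16 h lysis at 37C. Before that, Dd2-infected red cells (2.5% hematocrit) grew 72 h with compound, 29 uM top final concentration.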
Hits are given with their value; [ ] = remark or other dose.

CS(=O)(=O)Nc1ccc(C2(C(=O)N3CCN(c4ccccn4)CC3)CCCCC2)cc1 was read as Pf Dd2 inh inactive.
For Cc1nc(CN2Cc3nc(-c4ccccc4)ccc3OCC2=O)cs1 the results were Pf Dd2 inh inactive.
`CC(=O)NCCCC(=O)N1CCN(c2cccc(C=O)c2)C(=O)C1` gave Pf Dd2 inh inactive.
For COc1cc(NC(=O)c2cc(C)nc3c2c(C)nn3-c2ccccc2Cl)cc(OC)c1 the results were Pf Dd2 inh inactive.
For COc1cccc(CC(=O)N2CCCC(CN3CCCC3)CC2)c1 (centres undefined) the results were Pf Dd2 inh 1µM.
CCCc1ccc2oc(C(=O)N(C)CCC3CCCCO3)c(C)c2c1 (centres undefined) was read as Pf Dd2 inh 10µM.
Screening COCCOc1ccc2c(n1)CCN(C(=O)C1CC1)C2 returned Pf Dd2 inh inactive.
`COCCO[C@H]1C(=O)N(C2CCN(C(=O)C3CC=CC3)CC2)[C@H]1c1ccncc1` gave Pf Dd2 inh inactive.
Screening CS(=O)(=O)Nc1ccc(C2(C(=O)NCc3cccc(Cl)c3)CCCCC2)cc1 returned Pf Dd2 inh inactive.
Screening Cc1cc(Cl)ccc1-c1ccccc1CN returned Pf Dd2 inh 8.9µM.
For COc1cccc(CC(=O)NCC2CCCCC(=O)N2)c1 (centres undefined) the results were Pf Dd2 inh inactive.
`CC(C)c1cc(C(=O)N2CC[C@H](CO)[C@H](O)C2)cs1` gave Pf Dd2 inh inactive.
Screening COc1ccc(CC(=O)N2[C@@H]3CC[C@H]2CC(NC(=O)c2ccncc2)C3)cc1Cl (some centres undefined) returned Pf Dd2 inh inactive.
Cc1cnc(CCNC(=O)NCc2ccccc2)n1C1CCC1 was read as Pf Dd2 inh inactive.
CNC(=O)c1cc[nH]c1C1CCCN(C(=O)Cn2c(=O)oc3ccccc32)C1 (centres undefined) was read as Pf Dd2 inh inactive.
`COc1ccc(-c2cc(N3CCCC(NC(=O)c4cccc(C(F)(F)F)c4)C3)n[nH]2)cc1` (centres undefined) gave Pf Dd2 inh 1.26µM.
Screening CCc1ccc(S(=O)(=O)c2cn(C)c3cc(OC)c(OC)cc3c2=O)cc1 returned Pf Dd2 inh inactive.
For Cc1ccc(CCNc2ncnc3onc(-c4ccc(Cl)cc4)c23)cc1 the results were Pf Dd2 inh inactive.
COCC(=O)N(C1CCOCC1)C1CCN(C(=O)Cc2cccc(OC)c2)CC1 was read as Pf Dd2 inh inactive.
O=C1NCCCCCN(S(=O)(=O)c2cccc(F)c2)[C@H]2CCCC[C@@H]12 was read as Pf Dd2 inh inactive.
`CC(C)c1nnc(NC(=O)C2CC(=O)N(c3n[nH]c4cc(Br)ccc34)C2)s1` (centres undefined) gave Pf Dd2 inh inactive.
For FC(F)(F)c1ccc(N2C3CCC2CN(Cc2cccc(-c4cccnc4)c2)C3)cc1 the results were Pf Dd2 inh 11µM.
Screening COc1cc(=O)n2c(c1C(=O)Nc1ccc(C(C)C)cc1)CCCC2 returned Pf Dd2 inh inactive.
Screening Cc1noc(C)c1S(=O)(=O)N1CCC2(CC1)C(=O)N(C)c1ccccc12 returned Pf Dd2 inh 3.55µM.
`CCOC(=O)c1ccc(NC(=O)C2CCCN(c3ncnc4onc(-c5ccc(F)cc5)c34)C2)cc1` (centres undefined) gave Pf Dd2 inh 8.91µM.
For O=C(Nc1ccc2c(c1)CN(Cc1ccc(Cl)cc1)C(=O)CO2)c1ccccc1 the results were Pf Dd2 inh inactive.
`COCCOc1cc(=O)n2c(c1C(=O)NCCC1=CCCCC1)CCOCC2` gave Pf Dd2 inh inactive.
COc1ccc(CN2CC(Oc3ccc(F)cc3C)C2)cc1 was read as Pf Dd2 inh 11µM.
For CC1CCN(c2ccc(NC(=O)c3cccc(Cl)c3)cc2C(=O)O)CC1 the results were Pf Dd2 inh inactive.
Screening COCC1CN(C(=O)CCc2cccc(OC)c2)CC12CCNCC2 (centres undefined) returned Pf Dd2 inh inactive.
CCOc1ccc(C(=O)NCc2nc3cccnc3n2Cc2ccc(F)cc2)cc1OCC was read as Pf Dd2 inh inactive.
`COc1cc2nc(SCC(=O)Nc3cccc(C)c3)n3nc(-c4ccccc4)nc3c2cc1OC` gave Pf Dd2 inh inactive.
`CN(C)c1ccc(C(=O)N[C@H]2C[C@H]3C(=O)NC[C@@H](CCC(=O)NCc4ccc(F)cc4)N3C2)cc1` gave Pf Dd2 inh inactive.
CNC(=O)[C@@H](c1ccc(OC)cc1)N1CCC[C@H]1C(=O)NC1CCCC1 was read as Pf Dd2 inh inactive.
For O=C(c1ccccn1)N1CCCC(c2noc(COc3ccccc3)n2)C1 (centres undefined) the results were Pf Dd2 inh inactive.
`COc1ccc(CCN2Cc3cc(NC(=O)Cc4ccccc4)ccc3OC(C)C2=O)cc1` (centres undefined) gave Pf Dd2 inh inactive.
`O=C(COc1ccccc1)N1CCCC(Nc2ccc(F)cc2)C1` (centres undefined) gave Pf Dd2 inh inactive.
`Cc1cccc(NC(=O)N2C[C@@H](F)C[C@H]2C(=O)N2CCc3ccccc3C2)c1C` gave Pf Dd2 inh 7.94µM.
Screening Cc1ccc(Cl)cc1NC(=O)N1CC(C(=O)N(C)C)C2(CCOCC2)C1 (centres undefined) returned Pf Dd2 inh inactive.
For O=C(c1cc(-c2ccc(Cl)cc2)n[nH]1)N1CCN(S(=O)(=O)c2ccc(Br)s2)CC1 the results were Pf Dd2 inh inactive.
`OCCOCCn1cnc(-c2ccccc2)c1COCc1ccccc1` gave Pf Dd2 inh inactive.
Screening CCCCn1cc(S(=O)(=O)c2ccc(C)c(C)c2)c(=O)c2cc(F)c(N3CCCC(C)C3)cc21 (centres undefined) returned Pf Dd2 inh inactive.
Screening Cn1nc(C(=O)N2C[C@@H](CO)[C@H](c3ccccn3)C2)c2ccccc21 returned Pf Dd2 inh inactive.
Screening CCOc1ccc(NC(=O)c2c(NCc3ccc(C)o3)sc3c2CCC(C)C3)cc1 (centres undefined) returned Pf Dd2 inh 11.2µM.
For O=C(c1ccco1)N1CCCC(c2nn[nH]n2)C1 (centres undefined) the results were Pf Dd2 inh inactive.
Screening COCCOCC(=O)N1C[C@@H](Oc2ccccc2)C[C@H]1C(=O)N1CCOCC1 returned Pf Dd2 inh inactive.
`Cc1ccc(C(=O)N2CCCC(n3cc(-c4nc(C(C)C)no4)nn3)C2)cc1C` (centres undefined) gave Pf Dd2 inh inactive.
Screening CCCn1cc(S(=O)(=O)c2ccc(OC)cc2)c(=O)c2cc(F)c(N3CCCCCC3)cc21 returned Pf Dd2 inh 11µM.
`N#Cc1ccc(CN2CCC3(CC(c4cccc(C(F)(F)F)c4)=NO3)C2)cc1` (centres undefined) gave Pf Dd2 inh inactive.
Screening CCOc1ccc(C(=O)N2CCc3nc(OCCOC)ccc3C2)cc1OCC returned Pf Dd2 inh inactive.
For CC(C)CCC(=O)N1C[C@@H]2CCCN3CCC[C@@H]([C@H]23)[C@H]1CCCC(=O)N1CCOCC1 the results were Pf Dd2 inh inactive.
CCCN1C(=O)c2[nH]nc(-c3ccccc3O)c2C1c1ccc(OCc2ccccc2)c(OC)c1 (centres undefined) was read as Pf Dd2 inh 10µM.
For COc1ccc(-c2nc(-c3nnn4c3COC(c3ccc(C)cc3)C4)no2)cc1OC (centres undefined) the results were Pf Dd2 inh inactive.
COc1ccc(-c2nn(C)c3sc(C(=O)NCCN(C)C)cc23)cc1OC was read as Pf Dd2 inh inactive.
`COCCN1C(=O)CC[C@@]2(C(=O)NCc3ccncc3)CCCC[C@H]12` gave Pf Dd2 inh inactive.

Screening results: PubChem BioAssay, National Center for Advancing Translational Sciences (NCATS)
